Measurements as given in PubChem BioAssay AID1159580 (chemical genetic matrix, 2015).
“And” between values parts separate entries of the source, which are not always exact repeats. Identical values can stand only once. In all, about 5,500 compounds went through this assay and about 2,000 (36%) were called active. Not shown: some 18% with an inconclusive outcome. No stated cut-off is given here; in the data, active means normalized growth mostly below about 0.91 (no sharp cut-off); inconclusive means no clear call, values can overlap the other calls; inactive means mostly above about 0.92. Some of the results follow.

Assay: chemical genetic growth profiling, strain panel (AID 1159580);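 further: tested at 20 µM; growth read once vehicle control cultures reached saturation at 30 °C; 1 = growth at the plate median or of vehicle wells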
Conditions: S. cerevisiae deletion strains, growth OD

Measured: normalized growth

CCCCC(=O)O[C@H]1CCC2C3CCc4cc(O)ccc4C3CC[C@@]21C (some centres not stated)
inactive: locus YAL021C, strain ccr4, stronger effect = lower value 1.02 | locus YAL026C, strain drs2, stronger effect = lower value 1.02 | locus YAL030W, strain snc1, stronger effect = lower value 1.03 | locus YBL061C, strain skt5, stronger effect = lower value 1.01 | locus YBR009C, strain hhf1, stronger effect = lower value 0.988 | locus YBR021W, strain FUR4, stronger effect = lower value 0.99 | locus YBR023C, strain chs3, stronger effect = lower value 1.01 | locus YBR171W, strain sec66, stronger effect = lower value 1.03 | locus YBR229C, strain ROT2, stronger effect = lower value 0.943 | locus YBR231C, strain swc5, stronger effect = lower value 1.04 | locus YBR279W, strain paf1, stronger effect = lower value 1.01 | locus YCL011C, strain gbp2, stronger effect = lower value 1.01 | locus YCL016C, strain dcc1, stronger effect = lower value 0.979 | locus YCL029C, strain bik1, stronger effect = lower value 0.98 | locus YCL061C, strain MRC1, stronger effect = lower value 1.02 | locus YCL069W, strain vba3, stronger effect = lower value 1.01 | locus YCR088W, strain abp1, stronger effect = lower value 1.01 | locus YDL005C, strain med2, stronger effect = lower value 1.01 | locus YDL035C, strain GPR1, stronger effect = lower value 0.948 | locus YDL040C, strain nat1, stronger effect = lower value 1.02 | locus YDL074C, strain BRE1, stronger effect = lower value 0.926 | locus YDL101C, strain DUN1, stronger effect = lower value 0.98 | locus YDL134C, strain PPH21, stronger effect = lower value 0.954 | locus YDL185W, strain tfp1, stronger effect = lower value 0.988 | locus YDL192W, strain arf1, stronger effect = lower value 1 | locus YDR001C, strain nth1, stronger effect = lower value 1.01 | locus YDR069C, strain doa4, stronger effect = lower value 1.01 | locus YDR101C, strain arx1, stronger effect = lower value 0.953 | locus YDR137W, strain rgp1, stronger effect = lower value 0.973 | locus YDR150W, strain NUM1, stronger effect = lower value 0.988 | locus YDR159W, strain sac3, stronger effect = lower value 0.953 | locus YDR162C, strain NBP2, stronger effect = lower value 0.919 | locus YDR195W, strain ref2 1.03 | locus YDR297W, strain sur2, stronger effect = lower value 1.03 | locus YDR318W, strain mcm21, stronger effect = lower value 0.996 | locus YDR334W, strain swr1, stronger effect = lower value 1.02 | locus YDR335W, strain msn5, stronger effect = lower value 1.02 | locus YDR388W, stronger effect = lower value 0.992 | locus YDR392W, strain spt3, stronger effect = lower value 0.804 | locus YDR502C, strain sam2, stronger effect = lower value 0.995 | locus YEL003W, strain gim4, stronger effect = lower value 1.02 | locus YEL037C, strain rad23, stronger effect = lower value 1.02 | locus YEL061C, strain CIN8 (second series), stronger effect = lower value 1.02 | locus YEL061C, strain CIN8, stronger effect = lower value 0.985 | locus YER015W, strain faa2, stronger effect = lower value 1 | locus YER016W, strain bim1, stronger effect = lower value 1 | locus YER110C, stronger effect = lower value 1.01 | locus YER111C, strain swi4, stronger effect = lower value 1.01 | locus YER155C, strain BEM2 (second series), stronger effect = lower value 1.03 | locus YER155C, strain BEM2, stronger effect = lower value 0.979 | locus YER167W, strain BCK2, stronger effect = lower value 0.979 | locus YFR010W, strain ubp6, stronger effect = lower value 1.04 | locus YGL078C, strain dbp3, stronger effect = lower value 1.01 | locus YGL086W, strain mad1, stronger effect = lower value 0.968 | locus YGL167C, strain pmr1, stronger effect = lower value 1.04 | locus YGL173C, strain kem1, stronger effect = lower value 1.01 | locus YGL227W, strain vid30, stronger effect = lower value 1.01 | locus YGL240W, strain doc1, stronger effect = lower value 1.04 | locus YGL248W, strain PDE1, stronger effect = lower value 0.976 | locus YGL253W, strain hxk2, stronger effect = lower value 0.997 | locus YGR078C, strain PAC10, stronger effect = lower value 0.973 | locus YGR135W, strain pre9, stronger effect = lower value 1.07 | locus YGR252W, strain gcn5, stronger effect = lower value 1.1 | locus YHR013C, strain ard1, stronger effect = lower value 1.03 | locus YHR027C, strain rpn1, stronger effect = lower value 1.02 | locus YHR030C, strain SLT2, stronger effect = lower value 0.98 and 0.996 | locus YHR079C, strain IRE1 (second series), stronger effect = lower value 0.997 | locus YHR079C, strain IRE1, stronger effect = lower value 0.989 | locus YHR094C, strain hxt1, stronger effect = lower value 0.991 | locus YHR129C, strain ARP1, stronger effect = lower value 0.989 | locus YHR142W, strain chs7, stronger effect = lower value 1.01 | locus YHR200W, strain rpn10, stronger effect = lower value 0.998 | locus YIL066C, strain RNR3, stronger effect = lower value 0.961 | locus YIL073C, strain SPO22, stronger effect = lower value 1 | locus YIL125W, strain kgd1, stronger effect = lower value 0.998 | locus YIR030C, strain dcg1, stronger effect = lower value 1.01 | locus YJL092W, strain hpr5, stronger effect = lower value 1.01 | locus YJL095W, strain BCK1 (second series), stronger effect = lower value 1.02 | locus YJL095W, strain BCK1, stronger effect = lower value 0.926 and 0.996 | locus YJL115W, strain asf1, stronger effect = lower value 1.02 | locus YJL129C, strain trk1, stronger effect = lower value 0.996 | locus YJL134W, strain LCB3, stronger effect = lower value 0.982 | locus YJL154C, strain vps35, stronger effect = lower value 1.01 | locus YJL164C, strain tpk1, stronger effect = lower value 0.987 | locus YJL166W, strain qcr8, stronger effect = lower value 1.02 | locus YJL168C, strain set2, stronger effect = lower value 1 | locus YJL187C, strain SWE1 (second series), stronger effect = lower value 0.982 | locus YJL187C, strain SWE1, stronger effect = lower value 1.02 | locus YJR043C, strain POL32, stronger effect = lower value 0.955 | locus YJR066W, strain TOR1, stronger effect = lower value 0.916 | locus YKL009W, strain mrt4, stronger effect = lower value 0.95 | locus YKL068W, stronger effect = lower value 0.989 | locus YKL085W, strain MDH1 (second series), stronger effect = lower value 1.01 | locus YKL085W, strain MDH1, stronger effect = lower value 1.01 | locus YKL160W, strain elf1, stronger effect = lower value 1.01 | locus YKL190W, strain CNB1, stronger effect = lower value 0.992 | locus YKR001C, strain vps1, stronger effect = lower value 0.959 | locus YKR026C, strain gcn3, stronger effect = lower value 1.01 | locus YKR091W, strain srl3, stronger effect = lower value 1.01 | locus YLL001W, strain dnm1, stronger effect = lower value 1.02 | locus YLL026W, stronger effect = lower value 1.02 | locus YLL041C, strain sdh2, stronger effect = lower value 1.02 | locus YLR027C, strain aat2, stronger effect = lower value 1.03 | locus YLR039C, strain RIC1, stronger effect = lower value 0.848 | locus YLR058C, strain SHM2, stronger effect = lower value 0.96 | locus YLR102C, strain apc9, stronger effect = lower value 1.01 | locus YLR113W, strain HOG1, stronger effect = lower value 1.03 | locus YLR221C, strain rsa3, stronger effect = lower value 0.995 | locus YLR258W, strain gsy2, stronger effect = lower value 1 | locus YLR262C, strain YPT6 (second series), stronger effect = lower value 0.974 | locus YLR262C, strain YPT6, stronger effect = lower value 0.749 | locus YLR268W, strain sec22, stronger effect = lower value 0.982 | locus YLR320W, strain mms22, stronger effect = lower value 0.981 | locus YLR330W, strain CHS5, stronger effect = lower value 0.984 | locus YLR342W, strain FKS1 (second series), stronger effect = lower value 0.98 | locus YLR342W, strain FKS1, stronger effect = lower value 0.998 | locus YLR357W, strain rsc2, stronger effect = lower value 0.999 | locus YLR370C, strain arc18, stronger effect = lower value 1.03 | locus YLR371W, strain rom2, stronger effect = lower value 0.985 | locus YLR384C, strain iki3, stronger effect = lower value 1.02 | locus YLR418C, strain cdc73, stronger effect = lower value 1.02 | locus YML016C, strain PPZ1, stronger effect = lower value 0.979 | locus YML032C, strain rad52, stronger effect = lower value 0.987 | locus YML120C, strain ndi1, stronger effect = lower value 1.02 | locus YML124C, strain tub3, stronger effect = lower value 1 | locus YMR058W, strain fet3, stronger effect = lower value 1.02 | locus YMR078C, strain ctf18, stronger effect = lower value 1 | locus YMR125W, strain sto1, stronger effect = lower value 0.999 | locus YMR129W, stronger effect = lower value 1.01 | locus YMR205C, strain PFK2, stronger effect = lower value 0.985 | locus YMR223W, strain ubp8, stronger effect = lower value 1.04 | locus YMR231W, strain pep5, stronger effect = lower value 1.05 | locus YMR307W, strain GAS1, stronger effect = lower value 0.881 | locus YNL067W, strain RPL9B, stronger effect = lower value 0.982 | locus YNL071W, strain lat1, stronger effect = lower value 0.965 | locus YNL128W, strain TEP1, stronger effect = lower value 0.982 | locus YNL183C, strain NPR1, stronger effect = lower value 0.983 | locus YNL209W, strain ssb2, stronger effect = lower value 1.02 | locus YNL233W, strain BNI4, stronger effect = lower value 0.986 | locus YNL248C, strain rpa49, stronger effect = lower value 1.01 | locus YNL250W, strain rad50, stronger effect = lower value 0.984 | locus YNL271C, strain bni1, stronger effect = lower value 1 | locus YNL298W, strain CLA4, stronger effect = lower value 1 | locus YNL307C, strain MCK1, stronger effect = lower value 1 | locus YNL322C, strain KRE1 (second series), stronger effect = lower value 1.01 | locus YNL322C, strain KRE1, stronger effect = lower value 0.998 | locus YNR049C, strain mso1, stronger effect = lower value 1 | locus YNR052C, strain pop2, stronger effect = lower value 1.01 | locus YOL012C, strain htz1 1.24 | locus YOL147C, strain pex11, stronger effect = lower value 1.01 | locus YOR001W, strain rrp6, stronger effect = lower value 1.03 | locus YOR061W, strain CKA2, stronger effect = lower value 0.962 | locus YOR069W, strain VPS5, stronger effect = lower value 0.984 | locus YOR070C, strain gyp1, stronger effect = lower value 1.02 | locus YOR080W, strain dia2, stronger effect = lower value 1.03 | locus YOR083W, strain WHI5, stronger effect = lower value 1 | locus YOR106W, strain vam3, stronger effect = lower value 1.04 | locus YOR136W, strain idh2, stronger effect = lower value 1 | locus YOR144C, strain elg1, stronger effect = lower value 0.999 | locus YOR184W, strain ser1, stronger effect = lower value 0.969 | locus YOR231W, strain MKK1, stronger effect = lower value 1.04 | locus YOR265W, strain rbl2, stronger effect = lower value 1.02 | locus YOR270C, strain vph1, stronger effect = lower value 0.965 | locus YOR290C, strain snf2, stronger effect = lower value 0.988 | locus YOR316C, strain cot1, stronger effect = lower value 0.994 | locus YPL051W, strain arl3, stronger effect = lower value 1.01 | locus YPL055C, strain LGE1, stronger effect = lower value 0.959 | locus YPL078C, strain atp4, stronger effect = lower value 1.03 | locus YPL106C, strain sse1, stronger effect = lower value 1 | locus YPL240C, strain hsp82, stronger effect = lower value 1.01 | locus YPL241C, strain CIN2, stronger effect = lower value 0.975 | locus YPL256C, strain CLN2, stronger effect = lower value 1 | locus YPR119W, strain clb2, stronger effect = lower value 0.998 | locus YPR141C, strain kar3, stronger effect = lower value 0.997 | locus YPR163C, strain tif3, stronger effect = lower value 1.01 | locus YPR167C, strain met16, stronger effect = lower value 1 | strain wtn01, stronger effect = lower value 1.03
